Inconclusive results are not listed. The source made the active and inactive calls. How the source made its calls: active means hit-call score of the fitted dose curve at least 0.9, where 1 is the maximum; inconclusive means response in the unintended direction; inactive means score below 0.9.
Experiments:
[1] = Tanguay_ZF_120hpf_ActivityScore_legacy: (Legacy) Oregon State University Tanguay Lab 120 Hour Post-fertilization zebrafish Assay Score for Activity (AID 2283742);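 on AC50: dechorionated Tropical 5D wild-type zebrafish embryos held singly per well; static exposure from 6 hpf until 120 hpf at 28 °C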
Outline: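 In this whole-embryo screen, dechorionated zebrafish were exposed from 6 hpf until 120 hpf at 28C under a 0.64% DMSO vehicle. Developmental malformations and death were recorded by brightfield microscopy as binary endpoints.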

[2] = system: Thyroperoxidase (TPO), gene 445522; assay: CCTE_Simmons_GUA_TPO: CCTE's Guaiacol Assay for Thyroperoxidase (TPO) Inhibition, Simmons Lab (AID 2283750)
Outline: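 Porcine thyroid microsomes (25 ug) in 200mM potassium phosphate, preincubated 30 s at 37C with compound (8 concentrations, 5 nM–87.5 uM) and 35mM guaiacol; 1mM H2O2 starts reaction. Absorbance change at 450nm over first 80 s; loss of signal versus DMSO, three replicates.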

## CCCCC(CC)COC(=O)CCCCCCCCC(=O)OCC(CC)CCCC (stereo unspecified)
[1]
  outcome: inactive

## CC[C@H](C)C(=O)O[C@H]1C[C@@H](C)C=C2C=C[C@H](C)[C@H](CC[C@@H]3C[C@@H](O)CC(=O)O3)[C@H]21
[1]
  AC50: 1.68 µM (active)

## COc1ccc(/C=C/S(=O)(=O)NC(=O)c2ccc(C)cc2Cl)cc1
[1]
  outcome: inactive

## Nc1nc2ncc(CNc3ccc(C(=O)N[C@@H](CCC(=O)O)C(=O)O)cc3)nc2c(=O)[nH]1
[1]
  outcome: inactive
[2]
  outcome: inactive

## COc1cccc(-c2ccc(/C=C\CN3CCCCCC3)cc2Cl)c1
[1]
  AC50: 41.8 µM (active)

## O=C1OC(=O)C2C3C=CC(C3)C12 (stereo unspecified)
[1]
  outcome: inactive

## CC1(C)C(=O)N(Br)C(=O)N1Br
[1]
  outcome: inactive

## On1ccccc1=S
[1]
  outcome: inactive
[2]
  AC50: 85.9 µM (active)

## CCCCCCc1ccc(O)cc1O
[1]
  AC50: 43.8 µM (active)

## C1=CCCC=CCCC=CCC1
[1]
  outcome: inactive

## CCCCCCCCCCCCc1ccccc1
[1]
  outcome: inactive

## CC(C)CCCCCCOC(=O)c1ccc(C(=O)OCCCCCCC(C)C)c(C(=O)OCCCCCCC(C)C)c1
[1]
  outcome: inactive

## Cc1ccc(O)cc1
[1]
  outcome: inactive

## Nc1ccc(Nc2ccccc2)cc1
[1]
  AC50: 30.1 µM (active)

Source: PubChem BioAssay (EPA / NIEHS)
